Results filed as inconclusive are left out. Calls of active or inactive are those of the source. Calls follow the shape of the dose curve; as a rule, active = well fitted inhibition curve with a large enough effect; inconclusive = small, poorly fitted or top-dose-only effect; inactive = flat fitted curve, though single readings scatter.
Key:
Experiment in all cases: qHTS profiling for inhibitors of Plasmodium falciparum proliferation (AID 504749); also: nearly all actives have a fitted effect of over 60% in size
Settings in all cases: P. falciparum in erythrocytes, SYBR Green DNA, 72 h; series mostly up to 12.8 µM
[1] = tested on: CP256
Procedure, shortened: (§1)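 Three-day growth assay of blood-stage parasites in erythrocytes (0.3% parasitemia, 2.5% hematocrit) at 37 C, 5% CO2, quantified by SYBR Green DNA staining after overnight detergent lysis.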

[2] = tested on: CP260
Procedure, shortened: as §1

[3] = tested on: CP262
Procedure, shortened: as §1

[4] = tested on: CP265
Procedure, shortened: as §1

[5] = tested on: CP266
Procedure, shortened: as §1

[6] = tested on: CP268
Procedure, shortened: as §1

[7] = tested on: CP269
Procedure, shortened: as §1

[8] = tested on: CP286
Procedure, shortened: as §1

[9] = tested on: CP291
Procedure, shortened: as §1

[10] = tested on: CP297
Procedure, shortened: as §1

[11] = tested on: CP305
Procedure, shortened: as §1

[12] = tested on: CP315
Procedure, shortened: as §1

[13] = tested on: CP325
Procedure, shortened: as §1

[14] = tested on: CP329
Procedure, shortened: as §1

[15] = tested on: DFO2036
Procedure, shortened: as §1

[16] = tested on: DIV14
Procedure, shortened: as §1

[17] = tested on: DIV17
Procedure, shortened: as §1

[18] = tested on: DIV30
Procedure, shortened: as §1

[19] = tested on: Dd2
Procedure, shortened: as §1

[20] = tested on: ECU
Procedure, shortened: as §1

[21] = tested on: FAB9
Procedure, shortened: as §1

[22] = tested on: GB4
Procedure, shortened: as §1

[23] = tested on: HB3
Procedure, shortened: as §1

[24] = tested on: ICS
Procedure, shortened: as §1

[25] = tested on: JCK
Procedure, shortened: as §1

[26] = tested on: N140
Procedure, shortened: as §1

[27] = tested on: P93_24
Procedure, shortened: as §1

[28] = tested on: P94_40
Procedure, shortened: as §1

[29] = tested on: PAD
Procedure, shortened: as §1

[30] = tested on: PC15
Procedure, shortened: as §1

[31] = tested on: PC26
Procedure, shortened: as §1

[32] = tested on: PC49
Procedure, shortened: as §1

[33] = tested on: SC27B
Procedure, shortened: as §1

[34] = tested on: TAB109
Procedure, shortened: as §1

[35] = tested on: TAB113
Procedure, shortened: as §1

[36] = tested on: TAB165
Procedure, shortened: as §1

[37] = tested on: W2
Procedure, shortened: as §1

Measured: Potency

C[C@H](Oc1ccccc1)C(=O)N[C@@H]1C(=O)N2[C@@H]1SC(C)(C)[C@@H]2C(=O)O
inactive: all assays above
